Whole data set: some 33,000 sequences, median “E-score (-0.5 to 0.5)” near -0.043, cut for the highest 2% near 0.37. The sample holds the highest values, similar sequences and a random draw of the others, so the mix is not that of the screen.
Target: T1, Upc2 (UniProt Q12151)
T1 sequence: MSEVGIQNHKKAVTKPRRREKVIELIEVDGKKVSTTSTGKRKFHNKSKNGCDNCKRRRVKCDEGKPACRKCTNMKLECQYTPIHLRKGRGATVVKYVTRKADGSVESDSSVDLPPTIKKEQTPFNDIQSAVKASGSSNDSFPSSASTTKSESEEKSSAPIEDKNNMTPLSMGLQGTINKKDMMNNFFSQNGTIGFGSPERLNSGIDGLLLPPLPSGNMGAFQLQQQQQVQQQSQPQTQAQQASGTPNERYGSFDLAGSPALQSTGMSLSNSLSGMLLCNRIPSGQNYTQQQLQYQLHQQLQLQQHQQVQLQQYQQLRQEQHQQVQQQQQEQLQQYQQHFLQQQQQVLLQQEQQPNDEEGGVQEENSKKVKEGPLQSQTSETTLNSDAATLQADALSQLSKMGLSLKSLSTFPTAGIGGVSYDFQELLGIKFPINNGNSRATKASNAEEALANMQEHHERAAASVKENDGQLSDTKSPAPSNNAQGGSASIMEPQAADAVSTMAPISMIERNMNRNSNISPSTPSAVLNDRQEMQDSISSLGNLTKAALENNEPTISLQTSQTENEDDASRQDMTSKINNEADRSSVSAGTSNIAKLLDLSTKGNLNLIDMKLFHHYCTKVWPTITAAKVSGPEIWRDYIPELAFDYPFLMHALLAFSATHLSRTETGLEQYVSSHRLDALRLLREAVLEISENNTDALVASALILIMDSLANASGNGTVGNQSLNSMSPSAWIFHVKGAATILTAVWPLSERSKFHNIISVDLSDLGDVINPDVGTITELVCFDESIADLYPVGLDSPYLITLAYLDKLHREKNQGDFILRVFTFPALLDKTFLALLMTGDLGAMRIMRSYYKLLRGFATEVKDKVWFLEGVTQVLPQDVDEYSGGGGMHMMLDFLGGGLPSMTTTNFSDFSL
Assay: PBM E-score (8-mer binding enrichment) (E-score (-0.5 to 0.5)); higher = stronger / more preferred TF binding
Details: protein concentration: 200 nM; construct: GST-full length
Outline: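 Universal all-10-mer Agilent arrays, double-stranded by primer extension on fresh or once-stripped slides, were probed with about 100-200 nM GST-tagged yeast transcription factors made by PURExpress. Fluorescent anti-GST detected bound protein, and masliner normalised the scans. E-scores from the Universal PBM Analysis Suite were given to each ungapped eight-base word pooled with its reverse complement.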

Sequence	PBM E-score
TAAGACAA	0.0602
ACGATCGC	0.352
GAAACAAA	0.0262
ACTAAGAA	-0.0494
GCACGGAA	-0.15
GATCACAA	-0.0358
CGTATGAC	0.42
AAGTACGC	0.115
TGCACGAA	0.145
CACGTATA	0.433
CGTGCGAA	0.214
AACCGTAT	0.375
ATTGTGCC	-0.149
ATCTTACA	0.0167
ATATGAAG	-0.19
ACGTCGTG	0.0636
GCTAACGA	0.304
CGACTCTC	0.179
CAACCTCA	-0.0655
ACCGATAG	-0.0483
GCTGCAAC	-0.107
GCTGCAGC	-0.125
ATAGATTC	-0.12
GATACGTA	0.254
AAAACGTA	0.123

Sequence	PBM E-score
AAAGGAGC	-0.113
AAACGTGG	0.255
CACTTAAG	-0.0164
CAAACGAC	0.464
CATACAAG	-0.192
ACCACACC	-0.185
CGTAAACG	0.473
AGTACGAC	0.409
ACGAACCA	0.376
TCGCTTAA	0.403
CATACGGG	0.367
GCGTACAC	0.33
AACATCCA	-0.0529
AGTTTACC	0.0436
GGTATGAA	0.0119
ACGAGGCA	0.408
ACACTCAT	-0.233
TATACGCA	0.449
ACTGAGAT	-0.184
ACGTACCG	0.272
CAGACCAG	-0.0598
GAGTACGA	0.375
CGGATACG	0.408
ACGAGTGG	0.295
CGTATAAA	0.477

Sequence	PBM E-score
CCGCTTCA	-0.0583
CGTCGTAA	0.457
CCCTGTAG	-0.234
GTTAGCGA	0.194
CAATAGAA	-0.241
GCTCGTAC	0.477
ACGACGCA	0.389
CCCTCACA	-0.164
AAACGGGT	0.344
TCCGAGCA	0.176
CATTTAGC	-0.0255
ACACGATC	0.123
AGCGAATG	0.177
CTTCGTAA	0.427
ACGACGTG	0.351
CCGAGGCG	0.129
AGAACGAT	0.342
CAATGGCG	-0.141
CATAGGTC	-0.0923
CGAACGTC	0.135
GCATCGGA	-0.0207
ACTCGTAG	0.353
AAGAAGGC	-0.216
ATACGGTC	0.418
CCCGTAAC	0.248

Sequence	PBM E-score
CCTGGGGC	-0.165
ACTGTCCA	-0.0712
GGTTCCCA	-0.0861
CACGAAAC	0.0525
ACTCGTAT	0.483
CCACGAAA	-0.0902
ATGTCGTG	-0.0693
TACCATGA	-0.108
AAGGAACG	0.347
ACGAAACG	0.403
ACAAACGA	0.466
GCACGAAA	0.127
AACGACGG	0.437
AACGAGCA	0.444
GGGTACGA	0.465
CCCGTTTC	0.197
TGTACACA	0.0892
AAGAACGA	0.408
ACAATCCT	-0.183
GATGAGGA	-0.0777
CACGTAAC	0.039
ATACGTAA	0.334
GGACGGGA	-0.0849
GGGAGGAA	-0.119
GAGGTTTA	0.0651

Sequence	PBM E-score
TAATACCA	-0.0667
CATTAGCG	0.197
CGCTGGAA	-0.186
AAACCTGT	0.225
AGTTCAGC	-0.205
AATACGAG	0.457
TCAGCCAA	-0.177
CTACCACA	-0.234
AAGTACGT	0.154
CCACCGTC	-0.227
GGGTATAC	0.255
GATCACGA	-0.00109
ATGAACGG	0.261
ATTATACC	0.144
GCACTGGA	-0.0891
AATACGTA	0.196
CGATTTGC	-0.0413
CCTAGTGA	-0.174
CGCTTACC	0.301
AGCCAACC	0.0299
CGCCCAAG	-0.0616
CGTACACC	0.382
CTGTATAA	0.156
CAATACGC	0.0949
AACTCGTA	0.455

Sequence	PBM E-score
ACCGTACT	0.214
ATGAACGA	0.459
AAGCTGCG	-0.0191
ACAGTAGA	-0.0149
ACGAACGC	0.323
AAGACCCT	-0.239
ATCGTTCG	0.384
GTCTCGAA	-0.0265
CCTAAGGA	-0.0656
CCCAGCCA	-0.0649
ATCGATAG	-0.0178
CCGAGGGC	0.094
CCTGTACC	-0.0294
ACCGACCG	0.13
CCCGTTCC	0.327
CACGAGTA	0.126
ATGCACCA	-0.188
TCGTACCA	0.476
ACCGTAAC	0.27
CCGAACGA	0.384
CCTCGTCC	-0.3
AGTTCAAC	0.00196
CGTGATTA	0.0822
CATGTACA	-0.00834
CATCGTAG	0.295

Sequence	PBM E-score
ACTTTATA	0.127
AGAAGTTG	0.0297
CCTAAACG	0.472
GACGTATC	0.156
AAAGAAGT	-0.0114
CAAGGTGG	-0.0983
CCTAGATA	-0.0107
AAATCGTA	0.383
TCCGAAGA	0.0352
AATAAGTA	0.0339
GAACGGTA	0.283
TCGGAAAA	0.234
ACTACGAT	0.16
GTAAGCGA	0.388
CCGTACCG	0.389
AAAAGACA	0.0436
GAAAACTC	-0.114
ACACGGCG	-0.0227
CCGGAGCA	-0.0221
AGCTCGTC	0.103
AAGGCCGT	0.244
GAACGACA	0.437

From the supplement of paper PMC3334620
